Hits are enriched below; roughly 2.3% of the tested compounds scored in any of these assays.
CHO-K1 Ca ag – counter-screen for M1 agonists: effect in parental CHO-K1 cells | Fluo-8 calcium fluorescence; scaled to maximal ATP response, vehicle zero | activation, % at 3 µM | 0.48% of 360,000 active; in the data active = activation above about 15%;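 note: untransfected CHO-K1 host cells lacking M1 receptor as counterscreen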
M1 ag – human M1 muscarinic receptor agonists, primary screen, Fluo-8 calcium fluorescence, CHO-K1 cells, HTS. Muscarinic acetylcholine receptor M1 (Homo sapiens), P11229. CHO-K1 hM1, agonist mode; 0% DMSO, 100% acetylcholine EC100. activation, % at 3 µM. 0.33% of 360,000 active. AID 588814, 2011;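 active = activation above the run's mean compound activation plus 3 SD, cut at about 16% in these data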;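 note: peak over basal fluorescence ratio within a 140 s kinetic read after compound addition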
Target sequence (P11229 whole entry, looked up): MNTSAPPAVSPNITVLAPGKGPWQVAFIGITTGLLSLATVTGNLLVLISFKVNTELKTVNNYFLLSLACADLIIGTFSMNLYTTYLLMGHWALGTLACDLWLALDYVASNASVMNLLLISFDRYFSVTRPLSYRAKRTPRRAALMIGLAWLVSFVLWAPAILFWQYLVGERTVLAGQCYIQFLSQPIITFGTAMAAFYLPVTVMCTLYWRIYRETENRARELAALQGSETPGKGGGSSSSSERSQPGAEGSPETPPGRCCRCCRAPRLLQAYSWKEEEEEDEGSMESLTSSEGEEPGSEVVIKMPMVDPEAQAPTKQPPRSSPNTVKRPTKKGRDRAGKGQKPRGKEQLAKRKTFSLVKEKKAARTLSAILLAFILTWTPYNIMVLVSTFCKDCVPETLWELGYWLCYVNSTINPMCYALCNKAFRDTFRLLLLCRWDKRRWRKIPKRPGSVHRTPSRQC
CHRM1 PAM – human M1 muscarinic receptor positive allosteric modulators, primary screen, CHO-K1 cells, Fluo-8 calcium fluorescence, 1536-well; Muscarinic acetylcholine receptor M1 (Homo sapiens), P11229; CHO-K1 hM1, ACh EC20; 0% = ACh EC20, 100% = maximal ACh; activation, % at 3 µM; 0.088% of 360,000 active; AID 588819, 2011; in the data active = activation above about 19%, passing the limit was not always enough
CHO-K1 Ca PAM – nonselective calcium activators in parental CHO-K1 cells, primary screen, counter-screen for M1 PAM project, cell-based, Fluo-8 calcium fluorescence, full deck, 1536-well | ATP EC20; 0% at ATP EC20, 100% at ATP max | activation, % at 3 µM | 0.02% of 360,000 active;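 active = activation above the run cutoff, the mean activation of all test compounds plus 3 SD, cut at about 40% in these data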;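 note: peak over basal fluorescence ratio in a 140 s read after ATP addition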
CHO-K1 Ca antag – M1 antagonist counterscreen hit in parental CHO-K1 cells; inhibition, % at 3 µM; ATP-induced calcium, Fluo-8 fluorescence; 0.6% of 360,000 active;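 active = inhibition above a per-plate cutoff, the plate's mean sample inhibition plus 3 SD, cut at about 24% in these data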;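 note: 0% = DMSO plus EC80 ATP and 100% = DMSO alone without ATP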
CHRM1 antagonist – human M1 muscarinic receptor antagonists, primary screen, CHO-K1 cells, Fluo-8 calcium fluorescence, 1536-well; 1.3% of 360,000 active; Muscarinic acetylcholine receptor M1 (Homo sapiens), P11229; AID 588852, 2011; CHO-K1 hM1, ACh EC80 antagonist; inhibition, % at 3 µM;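 active = percent inhibition above its own plate's cutoff, namely the mean of that plate's compound wells plus 3 SD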;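 note: peak over basal fluorescence ratio during 140 s after agonist addition; 0% = ACh EC80 plus DMSO and 100% = DMSO alone without agonist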
The depositor's hits bear a star; . = no result shown.

SMILES | CHO-K1 Ca ag | M1 ag | CHRM1 PAM | CHO-K1 Ca PAM | CHO-K1 Ca antag | CHRM1 antagonist
Oc1c(Cl)cccc1Cc1cc(Cl)cc(Cl)c1O | 8 | 3 | -22 | -22 | 15 | 41*
c1ccc(C(c2ccccc2)c2ccncc2)cc1 | 1 | -6 | -28 | 19 | -10 | 70*
Cc1ccc(C(=O)C2CN(C)CC2C(=O)c2ccc(C)cc2)cc1 (configuration not stated) | 0 | -2 | -7 | -1 | 3 | 13
CC(=O)OC(C)(C)/C=C/C(=O)[C@](C)(O)C1[C@H](O)C[C@@]2(C)C3CC=C4C(C[C@H](O)C(=O)C4(C)C)[C@]3(C)C(=O)C[C@]12C (some centres not stated) | -1 | 1 | 22 | -7 | 1 | -7
C[N+]1(C)[C@@H]2CC[C@H]1CC(OC(=O)[C@@H](CO)c1ccccc1)C2 (some centres not stated) | 0 | -9 | -29 | -7 | 18 | 102*
CC(CC(C)(C)N1CC1)=NNC(=O)Nc1cccc2ccccc12 | 0 | -4 | 16 | 4 | -8 | -27
Cc1cccc(-n2c(O)c(C=NCCN3CCNCC3)c(=O)[nH]c2=S)c1 | 0 | 53* | -23 | 18 | -1 | 25
CC1([N+](=O)[O-])COP(=O)(NC2CC2)OC1 (configuration not stated) | 2 | -1 | -12 | 19 | -13 | 19
CCNc1nc(NC(C)(C)C)nc(SC)n1 | 0 | -3 | 6 | 18 | -10 | -28
COc1ccc(C(=O)C2CCCN(C3CSCCSC3)C2)c(C)c1 (configuration not stated) | 12 | -7 | -23 | 19 | -4 | 54*
CCc1nc(N2CCNCC2)c(C#N)c2c1CSC(C)(C)C2 | 0 | -6 | -18 | -7 | 7 | 47*
COc1cc2c(cc1OC)C13CCN4C=C5CCOC6CC(=O)N2C1C6C5CC43 (configuration not stated) | 0 | 6 | 0 | -11 | -7 | -8
COc1ccccc1OCC#CCN1CCCC1 | 2 | -7 | -22 | 10 | 2 | 90*
CCN(CC)c1ccc(CNCCc2ccccc2F)cc1 | 8 | -8 | -27 | 11 | -9 | 56*
COC(=O)C1=C(c2ccc(Cl)c(C(F)(F)F)c2)C[C@@H]2CC[C@H]1N2C(=O)NCc1ccco1 | -1 | -11 | 4 | 1 | -13 | -5
O=C(c1ccc(Cl)cc1)C1CCCN(Cc2ccc3ncccc3c2)C1 (configuration not stated) | 7 | 0 | -20 | 2 | -6 | 81*
NC1=Nc2ccccc2Oc2ccccc21 | 1 | -3 | 11 | 9 | -1 | -9
Cn1c(=O)n(CC(=O)N2CCC3(CC2)OCCO3)c(=O)c2ccccc21 | 0 | 3 | 25* | 18 | -19 | -64
C[C@]12CCC3C(CC[C@H]4C[C@@H](O)CC[C@]34C)C1C[C@@H](Br)[C@H]2O (some centres not stated) | 10 | -3 | -16 | -3 | 10 | 13
O=c1[nH]c2ccccc2n1C1CCN(C(CCc2ccccc2)c2nnnn2C2CCCCC2)CC1 (configuration not stated) | 5 | 0 | 2 | 0 | -9 | -11
COc1ccc(C(=O)C2CCCN(Cc3ccc(F)cc3F)C2)cc1F (configuration not stated) | 2 | -8 | -26 | 10 | -14 | 71*
CCC(CO)(C(=O)OC1CC2CCC(C1)N2C)c1ccccc1 (configuration not stated) | 0 | -10 | -28 | 20 | -9 | 101*
CN1CCC(O)(c2ccc(Cl)cc2)C(C(=O)c2ccc(Cl)cc2)C1 (configuration not stated) | -1 | -10 | -25 | -4 | 9 | 30*
C#CC[N+]1(C)[C@@H]2CC[C@H]1CC(OC(=O)C(CO)c1ccccc1)C2 (some centres not stated) | 0 | -9 | -31 | 6 | -17 | 99*
CN1CC(C(=O)c2ccc(Cl)cc2)C(c2ccc(Cl)cc2Cl)C1 (configuration not stated) | 2 | -6 | -10 | 13 | -7 | 8
SMILES | CHO-K1 Ca ag | M1 ag | CHRM1 PAM | CHO-K1 Ca PAM | CHO-K1 Ca antag | CHRM1 antagonist
CCCC(=O)OCC[N+](C)(C)C | 0 | 43* | -19 | 13 | -1 | -12
C[N+]12CCC(CC1)C(=C(c1ccccc1)c1ccccc1)C2 | 0 | -7 | -25 | 21 | -9 | 98*
Oc1ccc(Cl)cc1 | 1 | 0 | 5 | 9 | 1 | -39
O=c1[nH]c(O)c(C=NC2CCCCC2)c(=O)[nH]1 | 0 | -2 | 26* | 7 | -9 | 2
O=C1C2CCN(CC2)[C@@H]1Cc1ccc2ccccc2c1O | 1 | -2 | -17 | 7 | 6 | 40*
COC(=O)C1=C(c2cc3ccccc3s2)C[C@@H]2CC[C@H]1N2C(=O)NCc1ccc(F)cc1 | -1 | -12 | -35 | -6 | -8 | 31
C[C@]12CCC3C(CC[C@H]4C[C@@H](O)CC[C@]34C)C1CC[C@@H]2OC(=O)[C@H](N)CCCCN (some centres not stated) | 0 | -5 | -3 | 0 | 6 | 3
CC[C@H]1CN2CC[C@@]3(C(=O)Nc4ccccc43)[C@@H]2C[C@@H]1/C(=C\OC)C(=O)OC | 0 | 2 | 15 | 8 | 4 | -14
Cc1ccccc1-n1c(-c2ccc([N+](=O)[O-])cc2)nc2ccccc2c1=O | 1 | -10 | -29 | 10 | -2 | 49*
CC(=NCCO)c1c(O)n(C2CCCCC2)c(=O)[nH]c1=O | 0 | -2 | 4 | 16 | -13 | -1
CN1CCCC1C(O)(c1ccccc1)c1ccccc1 (configuration not stated) | 2 | -4 | -7 | 22 | -39 | 4
C/C(=N\N1CCCCCC1)c1c(O)n(-c2ccccc2C)c(=O)[nH]c1=O | 7 | -4 | 3 | 8 | -5 | -3
CC1=CC2OC3CC4OC(=O)C=CC=CC(=O)OCCC(C)C(O)C(=O)OCC2(CC1)C4(C)C31CO1 (configuration not stated) | 7 | 2 | -18 | -15 | 7 | 37*
NNC(N)=O | 2 | 16* | -22 | 6 | -1 | 2
C[N+]1=C(/C=C/Nc2ccccc2)C(C)(C)c2ccccc21 | 0 | -12 | -6 | 2 | 17 | 9
CC(C)(C)n1nnnc1C(CCc1ccccc1)N1CCC2(CC1)C(=O)NCN2c1ccccc1 (configuration not stated) | 1 | 4 | -1 | 23 | -24 | -33
COc1cccc(OC)c1CN1CCCC(C(=O)c2cccc(Cl)c2)C1 (configuration not stated) | 0 | -9 | -21 | -19 | 7 | 22
C=Cc1cc(OC)c2c(c1)c(=O)oc1c2cc(OC)c2c(O)ccc(C3OC(C)C(O)C(C)(O)C3O)c21 (configuration not stated) | 0 | -1 | 13 | 18 | -10 | -14

Screening data as filed in PubChem BioAssay.
